Drawing on PubChem BioAssay (EPA / NIEHS), this text covers outcome and AC50 for 18 compounds.

Activity calls are given as the source filed them. How the source made its calls: active means hit-call score of the fitted dose curve at least 0.9, where 1 is the maximum; inactive means score below 0.9.

Read-out in the assay: Monokine induced gamma interferon (MIG), CXCL9 (gene 4283)
Description: BSK_hDFCGF_MIG: BioMAP Diversity Plus: hDFCGF Assay for Monokine induced gamma interferon (MIG) Biomarker Activity (AID 2283063). As to conditions: primary human foreskin fibroblasts; actives raise or lower the signal. In short, it runs like this:
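ELISA read-out of MIG from primary human dermal fibroblasts 24 h post-dosing. Gain or loss of signal fitted bidirectionally, DMSO as baseline.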
For `C[C@]12CC[C@@H]3c4ccc(O)cc4CC[C@H]3[C@@H]1CC[C@H]2O`, the outcome was inactive.

For `O=c1ccc2ccccc2o1`, the result was inactive.

On to `Cc1cccc2ccccc12`, for which the outcome was inactive.

Usually AC50 stands for the concentration giving half of the maximal activity seen. Take `Clc1ccccc1C(c1ccccc1)(c1ccccc1)n1ccnc1`: the AC50 is 8.88 µM (active).

Turning to `CCCOC(=O)c1cc(O)c(O)c(O)c1`, the AC50 is 10.8 µM (active).

Regarding `COc1ccc2cc(S(=O)(=O)N[C@H](CC(=O)N[C@H](Cc3ccc(CN4[C@H](C)CCC[C@@H]4C)cc3)C(=O)N(C)C(C)C)c3ccc4c(c3)OCO4)ccc2c1`, the half-maximal activity concentration (AC50) was 33.3 µM (active).

Take `CN(C)c1ccc(C(=C2C=CC(=[N+](C)C)C=C2)c2ccc(N(C)C)cc2)cc1`: the AC50 was 5.26 µM (active).

With `O=c1c(-c2ccc(O)cc2)coc2cc(O)cc(O)c12`, the result was inactive.

For the compound `O=C=NCCCCCCN=C=O`, the outcome was inactive.

`O=C1c2ccccc2C(=O)N1CCc1noc(-c2ccc(CN3CCCCCC3)s2)n1`: the outcome was inactive.

Take `Cc1c2ccccc2c(C)c2c1ccc1ccccc12`: the outcome was inactive.

In the case of `O=C(O)Cc1cc(I)c(Oc2ccc(O)c(I)c2)c(I)c1`, the outcome was inactive.

Turning to `CN1C(=O)CC[C@H]1c1cccnc1`, the outcome was inactive.

Take `O=C(OCCCCCCOC(=O)c1ccccc1)c1ccccc1`: the result was inactive.

In the case of `CCN(CC)C(=O)c1cc(S(=O)(=O)Cc2ccccc2)c(N2CCC(c3ccccc3)CC2)cc1N(CC)CCN(C)C`, the result was inactive.

On to `c1ccc2n[nH]nc2c1`, for which the outcome was inactive.

As for `c1ccc(C[n+]2cccc3ccccc32)cc1`, the result was inactive.

Take `CC(=O)N1CCN(c2ccc(OC[C@H]3CO[C@](Cn4ccnc4)(c4ccc(Cl)cc4Cl)O3)cc2)CC1`: the half-maximal activity concentration (AC50) was 36.9 µM (active).
